# According to the supplement of paper PMC10849652:
# Targets with a hit are over-represented here; the source holds about 7,900 in all. About 0.6% of all pairs of compound and target were hits. Values without a mark were called inactive.
# Compound: Cc1nc(Nc2ncc(C(=O)Nc3c(C)cccc3Cl)s2)cc(N2CCN(CCO)CC2)n1 [dasatinib]
# Assay: log2 fold change, soluble protein after heating vs DMSO (PISA); higher = thermal stabilisation; K562 cells, 10 uM, 30 min; active = over 0.2 and 3.5 SD of the protein, either way, in both replicates (recomputed)
# Method in brief: (§1)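 Soluble protein was quantified by TMTpro 16plex LC-MS/MS after channel sums were equalised. It was obtained as the supernatant after 21,000xg for 90 min from pooled aliquots of K562 cells (2×10^6 cells/mL, 10 μM compound, 30 min) heated for 3 min across 48°C-58°C and extracted in PBS with 0.5% NP-40 at 4°C. Thermal stability values are relative to control samples and come from duplicates. They are given as log2 fold changes.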
# UniProt Q86VX9, sequence (Q86VX9 whole entry, looked up): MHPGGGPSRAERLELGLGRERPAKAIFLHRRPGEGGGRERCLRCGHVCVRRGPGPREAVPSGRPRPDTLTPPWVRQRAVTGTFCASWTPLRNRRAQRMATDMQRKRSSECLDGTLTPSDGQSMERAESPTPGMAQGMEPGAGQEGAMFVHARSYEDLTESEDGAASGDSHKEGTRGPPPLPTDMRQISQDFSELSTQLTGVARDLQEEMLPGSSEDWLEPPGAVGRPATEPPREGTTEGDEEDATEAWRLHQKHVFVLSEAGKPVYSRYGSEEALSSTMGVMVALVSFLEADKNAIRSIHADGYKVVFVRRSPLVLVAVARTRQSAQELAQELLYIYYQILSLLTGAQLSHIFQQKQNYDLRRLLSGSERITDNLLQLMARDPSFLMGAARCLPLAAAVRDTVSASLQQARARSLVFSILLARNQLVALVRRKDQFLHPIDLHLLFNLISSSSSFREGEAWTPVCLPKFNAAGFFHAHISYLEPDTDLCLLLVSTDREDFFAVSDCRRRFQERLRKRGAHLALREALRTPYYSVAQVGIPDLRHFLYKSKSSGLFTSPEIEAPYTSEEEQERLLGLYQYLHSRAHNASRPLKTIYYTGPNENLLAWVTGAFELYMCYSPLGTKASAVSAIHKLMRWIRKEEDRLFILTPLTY
# UniProt Q68DK7, sequence (Q68DK7 whole entry, looked up): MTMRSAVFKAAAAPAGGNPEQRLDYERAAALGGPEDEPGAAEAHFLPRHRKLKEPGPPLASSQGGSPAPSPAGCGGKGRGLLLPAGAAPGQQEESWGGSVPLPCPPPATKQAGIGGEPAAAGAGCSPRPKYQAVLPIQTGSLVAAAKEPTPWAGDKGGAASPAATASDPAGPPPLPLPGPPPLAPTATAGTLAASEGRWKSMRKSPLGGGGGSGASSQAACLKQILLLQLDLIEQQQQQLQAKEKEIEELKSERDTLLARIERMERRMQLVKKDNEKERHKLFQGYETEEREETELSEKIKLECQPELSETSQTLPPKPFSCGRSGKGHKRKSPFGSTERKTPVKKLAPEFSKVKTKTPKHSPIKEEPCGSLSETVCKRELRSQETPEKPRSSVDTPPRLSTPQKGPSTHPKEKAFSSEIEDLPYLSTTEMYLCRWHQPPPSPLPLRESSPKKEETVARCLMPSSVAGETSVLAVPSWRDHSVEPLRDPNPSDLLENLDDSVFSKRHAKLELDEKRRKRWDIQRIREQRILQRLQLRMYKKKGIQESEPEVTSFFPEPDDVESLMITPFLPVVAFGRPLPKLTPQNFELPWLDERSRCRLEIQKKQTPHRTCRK
# UniProt Q9H3L0, sequence (Q9H3L0 whole entry, looked up): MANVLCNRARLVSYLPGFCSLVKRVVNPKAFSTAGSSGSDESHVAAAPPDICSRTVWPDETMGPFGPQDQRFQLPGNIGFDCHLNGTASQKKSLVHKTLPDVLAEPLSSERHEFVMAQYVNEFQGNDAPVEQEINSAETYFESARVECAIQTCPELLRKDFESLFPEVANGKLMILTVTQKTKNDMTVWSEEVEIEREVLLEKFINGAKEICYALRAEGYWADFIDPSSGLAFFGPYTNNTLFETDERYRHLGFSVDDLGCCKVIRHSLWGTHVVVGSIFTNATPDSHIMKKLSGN
# UniProt O15460, sequence (O15460 whole entry, looked up): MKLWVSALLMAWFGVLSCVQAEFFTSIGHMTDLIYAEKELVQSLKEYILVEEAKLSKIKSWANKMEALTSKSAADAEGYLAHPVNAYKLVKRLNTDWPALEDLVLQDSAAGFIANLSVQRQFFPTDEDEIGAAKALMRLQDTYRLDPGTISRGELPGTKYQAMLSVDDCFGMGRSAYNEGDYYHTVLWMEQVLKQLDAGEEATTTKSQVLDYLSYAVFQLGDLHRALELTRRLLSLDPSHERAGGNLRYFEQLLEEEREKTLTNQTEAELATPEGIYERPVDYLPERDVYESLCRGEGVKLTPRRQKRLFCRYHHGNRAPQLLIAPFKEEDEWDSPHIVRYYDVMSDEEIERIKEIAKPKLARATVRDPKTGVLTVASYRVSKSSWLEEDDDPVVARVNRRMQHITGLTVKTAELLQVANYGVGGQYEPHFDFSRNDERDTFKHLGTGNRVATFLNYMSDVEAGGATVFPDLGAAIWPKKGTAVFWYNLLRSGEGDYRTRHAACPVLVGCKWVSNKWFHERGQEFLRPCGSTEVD
# UniProt P25208, sequence (P25208 whole entry, looked up): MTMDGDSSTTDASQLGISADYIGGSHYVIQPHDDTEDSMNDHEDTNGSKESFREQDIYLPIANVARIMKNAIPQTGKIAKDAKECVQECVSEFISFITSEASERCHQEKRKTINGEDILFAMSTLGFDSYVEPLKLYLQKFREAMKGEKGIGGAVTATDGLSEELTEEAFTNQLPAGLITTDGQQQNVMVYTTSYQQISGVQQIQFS
# UniProt P04181, sequence (P04181 whole entry, looked up): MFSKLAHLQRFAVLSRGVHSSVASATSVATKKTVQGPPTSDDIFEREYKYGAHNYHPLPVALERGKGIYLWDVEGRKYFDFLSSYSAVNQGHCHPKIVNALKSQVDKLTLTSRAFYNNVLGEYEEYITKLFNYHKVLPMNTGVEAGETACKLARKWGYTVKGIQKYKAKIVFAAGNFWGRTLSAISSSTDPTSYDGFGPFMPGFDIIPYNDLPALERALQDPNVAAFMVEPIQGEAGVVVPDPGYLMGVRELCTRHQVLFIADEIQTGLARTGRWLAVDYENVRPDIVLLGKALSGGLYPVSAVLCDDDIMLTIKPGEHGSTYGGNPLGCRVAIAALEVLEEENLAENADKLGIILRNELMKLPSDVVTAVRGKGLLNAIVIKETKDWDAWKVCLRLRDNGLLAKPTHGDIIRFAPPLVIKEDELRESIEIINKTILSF
# UniProt O43913, sequence (O43913 whole entry, looked up): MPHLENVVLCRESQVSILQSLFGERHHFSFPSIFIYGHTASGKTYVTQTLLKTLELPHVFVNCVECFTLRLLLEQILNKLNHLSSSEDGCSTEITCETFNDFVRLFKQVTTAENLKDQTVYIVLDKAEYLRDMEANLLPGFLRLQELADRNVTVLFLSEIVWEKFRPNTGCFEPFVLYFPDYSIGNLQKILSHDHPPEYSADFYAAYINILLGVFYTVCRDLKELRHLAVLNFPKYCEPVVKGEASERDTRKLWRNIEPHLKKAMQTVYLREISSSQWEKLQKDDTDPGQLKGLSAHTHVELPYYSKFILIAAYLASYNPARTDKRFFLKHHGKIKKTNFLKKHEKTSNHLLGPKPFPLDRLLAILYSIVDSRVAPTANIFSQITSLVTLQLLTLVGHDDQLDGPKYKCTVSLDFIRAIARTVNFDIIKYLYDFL
# UniProt Q9Y605, sequence (Q9Y605 whole entry, looked up): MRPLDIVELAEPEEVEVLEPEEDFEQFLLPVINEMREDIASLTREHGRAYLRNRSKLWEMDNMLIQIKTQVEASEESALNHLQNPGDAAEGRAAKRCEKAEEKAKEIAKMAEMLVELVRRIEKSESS
# UniProt Q96H55, sequence (Q96H55 whole entry, looked up): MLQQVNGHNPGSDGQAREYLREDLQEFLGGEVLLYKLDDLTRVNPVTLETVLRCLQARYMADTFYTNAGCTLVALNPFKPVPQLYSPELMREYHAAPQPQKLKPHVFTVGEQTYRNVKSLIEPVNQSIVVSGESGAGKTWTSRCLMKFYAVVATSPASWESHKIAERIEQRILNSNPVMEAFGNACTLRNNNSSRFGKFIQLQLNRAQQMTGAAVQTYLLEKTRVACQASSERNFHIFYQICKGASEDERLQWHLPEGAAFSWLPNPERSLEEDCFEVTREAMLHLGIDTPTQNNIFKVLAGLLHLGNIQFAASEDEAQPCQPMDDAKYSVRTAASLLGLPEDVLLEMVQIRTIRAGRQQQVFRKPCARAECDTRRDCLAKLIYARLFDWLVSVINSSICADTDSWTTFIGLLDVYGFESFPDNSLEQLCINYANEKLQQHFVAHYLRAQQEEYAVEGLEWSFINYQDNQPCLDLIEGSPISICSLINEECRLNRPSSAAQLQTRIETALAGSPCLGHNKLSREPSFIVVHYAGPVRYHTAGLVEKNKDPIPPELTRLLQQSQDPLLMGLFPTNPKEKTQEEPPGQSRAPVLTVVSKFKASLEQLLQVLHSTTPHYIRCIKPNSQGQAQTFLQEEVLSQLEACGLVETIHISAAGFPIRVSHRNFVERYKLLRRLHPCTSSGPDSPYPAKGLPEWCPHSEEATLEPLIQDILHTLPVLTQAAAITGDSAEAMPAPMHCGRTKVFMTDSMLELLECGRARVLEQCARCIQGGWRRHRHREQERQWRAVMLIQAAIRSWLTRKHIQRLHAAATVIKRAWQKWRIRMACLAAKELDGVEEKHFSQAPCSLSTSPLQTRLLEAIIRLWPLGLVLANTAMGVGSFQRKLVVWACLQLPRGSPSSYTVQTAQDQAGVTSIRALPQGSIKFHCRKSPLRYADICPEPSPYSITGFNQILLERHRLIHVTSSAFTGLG
# UniProt O75607, sequence (O75607 whole entry, looked up): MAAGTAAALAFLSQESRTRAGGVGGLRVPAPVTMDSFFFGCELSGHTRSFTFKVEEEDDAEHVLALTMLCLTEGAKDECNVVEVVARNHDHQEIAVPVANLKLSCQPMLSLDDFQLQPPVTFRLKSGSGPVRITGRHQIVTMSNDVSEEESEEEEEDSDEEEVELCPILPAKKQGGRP
# UniProt P40261, sequence (P40261 whole entry, looked up): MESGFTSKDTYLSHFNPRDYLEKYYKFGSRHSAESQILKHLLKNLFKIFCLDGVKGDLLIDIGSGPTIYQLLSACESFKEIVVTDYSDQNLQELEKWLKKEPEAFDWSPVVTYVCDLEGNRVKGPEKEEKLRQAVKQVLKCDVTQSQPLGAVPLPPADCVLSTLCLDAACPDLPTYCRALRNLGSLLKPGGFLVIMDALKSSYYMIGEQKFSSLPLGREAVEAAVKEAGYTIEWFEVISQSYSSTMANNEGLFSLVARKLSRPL
# UniProt Q69YL0, sequence (Q69YL0 whole entry, looked up): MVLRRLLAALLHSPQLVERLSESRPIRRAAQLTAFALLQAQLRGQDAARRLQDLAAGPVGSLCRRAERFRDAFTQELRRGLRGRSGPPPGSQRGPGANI
# UniProt O75438, sequence (O75438 whole entry, looked up): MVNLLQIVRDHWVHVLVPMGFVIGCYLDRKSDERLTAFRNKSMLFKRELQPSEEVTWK
row,Target,log2 fold change
1,NMU (UniProt P48645),0.16
2,NIPSNAP3B (UniProt Q9BS92),-0.044
3,NFYB (UniProt P25208),0.124
4,MYLK (UniProt Q15746),0.65 (active)
5,NAP1L1 (UniProt B7Z9C2),-0.347
6,NAGPA (UniProt Q9UK23),0.053
7,NNMT (UniProt P40261),0.037
8,NKAP (UniProt Q8N5F7),0.086
9,MMADHC (UniProt Q9H3L0),-0.155
10,OGFOD2 (UniProt Q6N063),-0.04
11,NUP160 (UniProt Q12769),-0.045
12,NPM3 (UniProt O75607),0.101
13,P4HA2 (UniProt O15460),-0.057
14,"NA, A0A494C071",0.029
15,MT-ND2 (UniProt P03891),-0.459 (active)
16,NRDC isoform 2 (UniProt O43847),-0.133

row,Target,log2 fold change
1,"NA, A0A2R8Y3M9",-0.013
2,MRFAP1 (UniProt Q9Y605),-0.054
3,NCBP2AS2 (UniProt Q69YL0),-0.021
4,OAT (UniProt P04181),-0.109
5,MON1A (UniProt Q86VX9),0.017
6,NDFIP1 (UniProt Q9BT67),0.039
7,MYO19 (UniProt Q96H55),-0.111
8,ORC5 (UniProt O43913),-0.231
9,MSL1 (UniProt Q68DK7),0.014
10,NUMBL (UniProt Q9Y6R0),-0.029
11,NELFCD (UniProt Q8IXH7),-0.158
12,MTFR1L (UniProt Q9H019),-0.167
13,NUP98 (UniProt P52948),-0.077
14,NECTIN2 isoform 2 (UniProt Q92692),0.001
15,MLX (UniProt Q9UH92),0.008
16,OPHN1 (UniProt O60890),-0.04

# Compound: Cc1ncc(-c2ccnc(Nc3ccc(S(C)(=O)=O)cc3)n2)n1C(C)C
# Assay: as above
# Method in brief: as §1
row,Target,log2 fold change
1,NMU (UniProt P48645),-0.012
2,NIPSNAP3B (UniProt Q9BS92),0.013
3,NFYB (UniProt P25208),0.034
4,MYLK (UniProt Q15746),0.136
5,NAP1L1 (UniProt B7Z9C2),-0.043
6,NAGPA (UniProt Q9UK23),0.014
7,NNMT (UniProt P40261),-0.021
8,NKAP (UniProt Q8N5F7),0.015
9,MMADHC (UniProt Q9H3L0),0.023
10,OGFOD2 (UniProt Q6N063),-0.023
11,OVCA2 (UniProt Q8WZ82),-0.163
12,NUP160 (UniProt Q12769),-0.06
13,NPM3 (UniProt O75607),-0.121
14,P4HA2 (UniProt O15460),-0.008
15,"NA, A0A494C071",-0.439
16,MOB2 isoform 3 (UniProt Q70IA6),0.03
17,MT-ND2 (UniProt P03891),-0.171

row,Target,log2 fold change
1,NRDC isoform 2 (UniProt O43847),0.011
2,"NA, A0A2R8Y3M9",0.31
3,MRFAP1 (UniProt Q9Y605),0.051
4,NCBP2AS2 (UniProt Q69YL0),0.031
5,OAT (UniProt P04181),-0.073
6,MON1A (UniProt Q86VX9),0.138
7,NDFIP1 (UniProt Q9BT67),0.225
8,NME2P1 (UniProt O60361),-0.107
9,MOB3B (UniProt Q86TA1),0.032
10,MYO19 (UniProt Q96H55),0.038
11,MYH16 (UniProt Q9H6N6),0.088
12,ORC5 (UniProt O43913),-0.114
13,MSL1 (UniProt Q68DK7),-0.042
14,NDUFB1 (UniProt O75438),-0.028
15,NUMBL (UniProt Q9Y6R0),0.027
16,NELFCD (UniProt Q8IXH7),0.064
